In PubChem BioAssay (NCI):
The panel holds about 79,000 compounds, 15% with a hit somewhere; the sample as a whole holds those more often. A number with no mark means an inactive call. The source made the active and inactive calls. No stated cut-off is given here; in the data, active means growth inhibition above about 70%; inactive means the rest.

How the values were obtained:
[1] = NCI Yeast Anticancer Drug Screen. Data for the rad50 strain (AID 155);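 further: 0% = growth of vehicle-only cultures of the same strain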; conditions: S. cerevisiae rad50 strain growth inhibition; at 50.0 µM; active compounds read high
In short: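 Genetically altered yeast (DNA repair pathway); compound treatment; growth inhibition vs vehicle ctrl.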

[2] = NCI Yeast Anticancer Drug Screen. Data for the mec2-1 strain (AID 157); conditions: S. cerevisiae mec2-1 strain, at 50.0 µM, active compounds read high
In short: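 Strain: mec2-1 (DNA repair/cell cycle alteration). Compound exposure, then growth measured; inhibition expressed relative to vehicle.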

[3] = NCI Yeast Anticancer Drug Screen. Data for the sgs1 mgt1 strain (AID 161);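 further: 0% = growth of cultures given vehicle only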; conditions: S. cerevisiae sgs1 mgt1 strain, at 50.0 µM, active compounds read high
In short: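 Test agents were incubated with a DNA-repair-mutant yeast strain. Growth was then read and compared against vehicle-treated controls.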

[4] = NCI Yeast Anticancer Drug Screen. Data for the cln2 rad14 strain (AID 165);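 further: 0% = growth equal to vehicle treated cultures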; conditions: S. cerevisiae cln2 rad14 strain, at 50.0 µM, active compounds read high
In short: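 Compounds are applied to the cln2 rad14 yeast strain, and growth is then compared with that of vehicle-treated cultures to give inhibition.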

[5] = NCI Yeast Anticancer Drug Screen. Data for the bub3 strain (AID 167); conditions: S. cerevisiae bub3 mutant strain, at 50.0 µM, active compounds read high
In short: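 Yeast carrying a defined mutation is treated with each compound, and growth is compared with that of vehicle-exposed cells to give inhibition.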

[6] = NCI Yeast Anticancer Drug Screen. Data for the mlh1 rad18 strain (AID 175); conditions: S. cerevisiae mlh1 rad18 strain growth inhibition; at 50.0 µM; active compounds read high
In short: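 Read-out is yeast growth inhibition, calculated against vehicle-only controls. The compound was applied to a strain engineered with DNA damage repair alterations.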

Row | SMILES | growth inhibition [1] [%] | growth inhibition [2] [%] | growth inhibition [3] | growth inhibition [4] | growth inhibition [5] [%] | growth inhibition [6] [%]
1 | c1ccc(C2OCC(OC3CCCCO3)CO2)cc1 (centres undefined) | -0.1 | -26.5 | -24.6% | -5.1% | -9.45 | -2.15
2 | CC(C)(O)C1OCC(C2CCC3(C)C4=CCC5C(C)(C)C(O)CCC5(C)C4CCC23C)CC1O (centres undefined) | 23.7 | 27.6 | 34.8% | 42.6% | 21.5 | 4.75
3 | COC(=O)c1ccc2c(ccc[n+]2C)c1 | -0.6 | 21.3 | -7.05% | 4.8% | -3.45 | 2.3
4 | NC(=O)C1CCCN1C(=O)C(Cc1cnc[nH]1)NC(=O)C1CCCC1 (centres undefined) | -46.4 | -1.6 | -1.65% | 8.1% | 7.05 | -8.35
5 | CN(CC1=C(O)C(=O)C(CN(C)Cc2c(O)ccc3ccccc23)=C(O)C1=O)Cc1c(O)ccc2ccccc12 | 30.7 | 4.85 | 34.1% | -1.25% | 5.3 | 28.9
6 | C(=C\c1ccc2ccc(/C=C/c3ccccc3)cc2c1)/c1ccccc1 | -15.2 | 14.7 | 12.1% | -26.8% | 8.25 | -17.1
7 | CCC(C)n1c(C)nc2cc(C(F)(F)F)cc(N)c21 (centres undefined) | 20.7 | 18.4 | 8.4% | -31.2% | 11.6 | 15.2
8 | CCCCCCC[CH2][Sn]1([CH2]CCCCCCC)[O]C2C(CO)OC(n3ccc4c(N)ncnc43)C2[O]1 (centres undefined) | -0.4 | 15.2 | 18.1% | 70.2% (active) | 4.45 | -0.85
9 | COCC1(c2ccccc2)C(=O)N(C)C(=O)N1C (centres undefined) | -7.6 | 2.5 | -6.25% | -6.3% | -9.85 | 5.25
10 | CCCn1c(=S)[nH]c2c(=O)n(C)c(=O)n(C)c21 | -3.55 | -8.9 | -0.45% | -17.8% | -4.85 | 5.65
11 | O=C(CCN1CCCC1)c1ccc2ccccc2c1 | 32.6 | 49.3 | 65.9% | 43.6% | 59.4 | 21.6
12 | C[N+](C)(CCS(=O)(=O)[O-])C1CCCCC1 | -6.65 | -8.7 | -8.9% | -23.1% | 6.75 | -12.8
13 | O=C(NC(=S)c1ccco1)NS(=O)(=O)c1ccc(Cl)cc1 | 8.35 | 7.05 | 12.2% | 16.2% | 20.4 | 29.4
14 | CC(C)(C)/C=N/Nc1ccc([N+](=O)[O-])cc1[N+](=O)[O-] | 26.4 | 15.1 | -0.05% | -40.2% | 11.7 | -13.3
15 | CCCCCCCCCCCCCCCCN=C1C=Cc2ccccc2C1=NCCCCCCCCCCCCCCCC | -0.45 | 6.4 | 11.6% | 11.6% | 5.95 | 4.4
16 | CCN(CC)Cc1cc(C)c(O)c(N=Nc2cc(OC)c(N=Nc3ccc([N+](=O)[O-])cc3)cc2OC)c1C | 16 | 12.4 | 34.1% | 34.1% | 4.7 | 50.1
17 | CC(C)C(NC(=O)C(=O)c1c[nH]c2ccc(Cl)cc12)C(=O)O (centres undefined) | -28.9 | -9.55 | -5.7% | -10% | -10.2 | -1.95
18 | CN(Cc1cnc2nc(N)nc(N)c2n1)c1ccc(C(=O)NC(CCC(=O)NC(CCC(=O)O)C(=O)O)C(=O)O)cc1 (centres undefined) | 34.7 | 20.6 | 32.8% | 13.5% | 33.5 | 36.2
19 | O=C1c2c(O)cccc2C(C(=O)CCCC(=O)C2c3cccc(O)c3C(=O)c3c(O)cccc32)c2cccc(O)c21 | -1.55 | 13.2 | 3.25% | 19.9% | -15.8 | -0.85
20 | COC(=O)/C=C(\C)CC(O)/C=C(\C)CCC=C(C)C (centres undefined) | 21.1 | 49.1 | 75.1% (active) | 12.8% | 60.5 | -23.1

Row | SMILES | growth inhibition [1] [%] | growth inhibition [2] [%] | growth inhibition [3] | growth inhibition [4] | growth inhibition [5] [%] | growth inhibition [6] [%]
21 | CCOC(=O)C1=C(Nc2ccccc2)OC/C1=N\NC(=O)Cc1ccccc1 | -6.75 | -23.7 | -1.6% | 0.85% | 10.2 | -19.1
22 | CCC(C)(C)c1ccc(OCCOc2ccc(C(=O)O)cc2[N+](=O)[O-])cc1 | -4.1 | 12.2 | -3.9% | -17.6% | -6.6 | -20.1
23 | Cc1cc(=O)oc2c(C)c(O)ccc12 | 0 | -16.5 | -3.15% | 13.7% | -16.6 | 16.4
24 | COC(=O)C(C)Oc1ccc(O)cc1 (centres undefined) | 21.7 | -3 | 5% | 7.7% | 19.7 | 10.4
25 | COc1cc([C@@H]2c3cc4c(cc3[C@H](OC(=O)CCCC(=O)O)[C@H]3COC(=O)[C@H]23)OCO4)cc(OC)c1OC | 26.2 | 23.2 | 38.5% | 32.3% | 10.9 | 33.6
26 | C[N+](C)(C)CC(=O)NN | 10.1 | -0.8 | -21.7% | -17.6% | -18 | 38.6
27 | COC(=O)c1c2c(cc3c1CC1(C3)Cc3cc4c(c(C(C)=O)c3C1)CCC4)C=CC2 (centres undefined) | 0.15 | -12.3 | -26.1% | 1.35% | -5.75 | -22.6
28 | CCOc1ccc(NC(=O)Oc2ccc(-c3ccccc3)cc2)cc1 | 15.8 | 33.5 | 24.4% | -12% | 56.7 | 48.1
29 | O=C(O)CNC1CCCC1 | -1.3 | 3.65 | 4.35% | -1.6% | 4.95 | -15.1
30 | CC(=O)OCC(CO)(CO)COC(C)=O | 8.25 | 8.65 | -16.2% | 7.45% | -3.7 | -6.7
31 | CCC(=O)C(CC)c1ccccc1 (centres undefined) | 9.25 | -8 | -4.8% | 2.2% | 4.4 | 4.55
32 | OC(Cc1ccccc1)CN1CCN(c2ccccc2)CC1 (centres undefined) | 10.4 | 4 | 8% | 17.1% | 8.05 | 4.05
33 | CCOC(=O)N1Cc2cc3ccccc3nc2C1CC(=O)O (centres undefined) | -14.8 | 11.9 | -3.6% | -28.1% | -1.65 | -24.8
34 | O=C(c1ccccc1C(=O)N1CCCO1)N1CCCO1 | -0.45 | -8.3 | 6.9% | -15.8% | 6.15 | 16.9
35 | O=P(O)(OCCOc1ccccc1)OCCOc1ccccc1 | 6.25 | 10.5 | 8.25% | -24.6% | -11.6 | -12.8
36 | CC1(C)CCC(C2=CC(=O)c3c(O)ccc(O)c3C2=O)O1 (centres undefined) | -8.25 | -17.1 | 10.5% | 17.9% | -12.6 | -2.8
37 | CN(C)CCCNC(=O)N/N=C/c1ccc(O)cc1 | -10.2 | -25.1 | 7% | 17.8% | 1.65 | -25.2
38 | CCCCN(CCCC)C(=O)C(O)C(=O)N(CCCC)CCCC | -5.05 | -13.8 | -4.4% | -9.6% | -13.3 | -3.8
39 | NC1CCC(P(=O)(O)O)CC1 (centres undefined) | -0.35 | 3.45 | -4.75% | -9.65% | -6.2 | -5.1
